Assay results published in PubChem BioAssay (Tox21).
Inconclusive results are not listed. Calls of active or inactive are those of the source. Unless noted, the call rests on the fitted dose curve; in most records, active means well fitted curve in the direction sought with a large enough effect in the repeat runs; inconclusive means weak or mixed curves; inactive means no such curve, though single readings can be large; an effect the other way counts as inactive or inconclusive.

Key:
[1] = qHTS assay to identify small molecule agonists of H2AX - cell viability counter screen (AID 1224847; calls by dose curve; further: nearly all actives have a fitted effect of over 30% in size; further: potency means the concentration at half of the fitted maximal effect)
Procedure, shortened: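 Quantitative HTS viability measurement: CHO-K1 wild-type cells in serum (10% FBS) medium, short 3 hr drug exposure at 37C with 0.76% DMSO, CellTiter-Glo luminescent detection.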

[2] = qHTS assay to identify small molecule agonists of the estrogen related receptor (ERR) signaling pathway from Tox21 library (AID 1224849; calls by dose curve; further: on the % scale 0 is the no-effect control and ±100 the full control effect; nearly all actives have a fitted effect of over 15% in size); details: ERR reporter cell line, ONE-Glo luciferase, 18 h; at 92.4 µM (top of the series) unless noted
Procedure, shortened: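 ERR reporter cells (NTP line) pre-incubated 6 hours at 37 C, then exposed to compounds for 18 hours at 37 C. ONE-Glo luciferase luminescence was read after 30 minutes at room temperature.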

[3] = qHTS RealTime-Glo MT Cell Viability Assay in HepG2 cells - 24 hour (AID 1224867); further: nearly all actives have a fitted effect of over 50% in size; further: potency means the concentration at half of the fitted maximal effect
Procedure, shortened: (§1)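 Compound treatment began 5 h after plating HepG2 cells (600/well) with NanoLuc luciferase and prosubstrate. Plates stayed at 37 C for 40 h; luminescence was captured at six time points, 0 h through 40 h.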

[4] = A CellTox Green Cytotoxicity Assay to monitor cytotoxicity in HEK293 cells - 0 hour (AID 1224869); further: on the % scale 0 is the no-effect control and ±100 the full control effect; nearly all actives have a fitted effect of over 50% in size
Procedure, shortened: (§2)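 HEK293 cells, 600/well, were preincubated 5 hours and then exposed to compounds at 37 C for up to 40 hours. A cell-impermeant cyanine dye staining dead-cell DNA was read by fluorescence at 0, 8, 16, 24, 32 and 40 h time points.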

[5] = qHTS RealTime-Glo MT Cell Viability Assay in HepG2 cells - 40 hour (AID 1224870); further: nearly all actives have a fitted effect of over 50% in size; further: potency means the concentration at half of the fitted maximal effect
Procedure, shortened: (§3)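 HepG2 cells mixed with RealTime-Glo MT reagents (NanoLuc plus cell-permeant prosubstrate) were seeded at 600 cells/well, incubated 5 h at 37 C/5% CO2, then pinned with compounds in DMSO; nonlytic luminescence tracked viability during 40 h treatment.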

[6] = A CellTox Green Cytotoxicity Assay to monitor cytotoxicity in HEK293 cells - 40 hour (AID 1224871); further: nearly all actives have a fitted effect of over 45% in size; further: potency means the concentration at half of the fitted maximal effect
Procedure, shortened: as §2

[7] = qHTS RealTime-Glo MT Cell Viability Assay in HEK293 cells - 16 hour (AID 1224872); further: nearly all actives have a fitted effect of over 50% in size; further: potency means the concentration at half of the fitted maximal effect
Procedure, shortened: (§4)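 Quantitative high-throughput screen of the Tox21 10K library in HEK293: cells and RealTime-Glo reagents plated together, compound added at 5 h, luminescence monitored through 40 h at 37 C.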

[8] = qHTS RealTime-Glo MT Cell Viability Assay in HepG2 cells - 8 hour (AID 1224873); further: nearly all actives have a fitted effect of over 55% in size; further: potency means the concentration at half of the fitted maximal effect
Procedure, shortened: as §3

[9] = A CellTox Green Cytotoxicity Assay to monitor cytotoxicity in HEK293 cells - 24 hour (AID 1224875); further: nearly all actives have a fitted effect of over 45% in size; further: potency means the concentration at half of the fitted maximal effect; on activity change: on the % scale 0 is the no-effect control and ±100 the full control effect
Procedure, shortened: as §2

[10] = A CellTox Green Cytotoxicity Assay to monitor cytotoxicity in HepG2 cells - 16 hour (AID 1224876); further: nearly all actives have a fitted effect of over 45% in size; further: potency means the concentration at half of the fitted maximal effect
Procedure, shortened: (§5)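 HepG2 cells, 600/well, preincubated 5 h with CellTox Green dye, then exposed to Tox21 compounds in DMSO at 37 C for up to 40 h. Dead-cell DNA fluorescence read at the indicated time point.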

[11] = qHTS RealTime-Glo MT Cell Viability Assay in HepG2 cells - 32 hour (AID 1224877); further: nearly all actives have a fitted effect of over 55% in size; further: potency means the concentration at half of the fitted maximal effect
Procedure, shortened: as §1

[12] = A CellTox Green Cytotoxicity Assay to monitor cytotoxicity in HepG2 cells - 24 hour (AID 1224878); further: nearly all actives have a fitted effect of over 45% in size; further: potency means the concentration at half of the fitted maximal effect; on Cytotoxicity: on the % scale 0 is the no-effect control and ±100 the full control effect
Procedure, shortened: as §5

[13] = A CellTox Green Cytotoxicity Assay to monitor cytotoxicity in HepG2 cells - 40 hour (AID 1224879); further: nearly all actives have a fitted effect of over 40% in size; further: potency means the concentration at half of the fitted maximal effect
Procedure, shortened: as §5

[14] = qHTS RealTime-Glo MT Cell Viability Assay in HEK293 cells - 0 hour (AID 1224880); further: nearly all actives have a fitted effect of over 45% in size; further: potency means the concentration at half of the fitted maximal effect
Procedure, shortened: (§6)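 600 cells/well were plated with the nonlytic NanoLuc/prosubstrate reagent, pre-incubated 5 h, then given 23 nL of compound in DMSO. Incubation at 37 C for 40 h, with luminescence from viable-cell-reduced substrate read repeatedly from 0 h.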

[15] = A CellTox Green Cytotoxicity Assay to monitor cytotoxicity in HEK293 cells - 32 hour (AID 1224881); further: nearly all actives have a fitted effect of over 40% in size; further: potency means the concentration at half of the fitted maximal effect
Procedure, shortened: as §2

[16] = qHTS assay to identify small molecule antagonists of the estrogen related receptor (ERR) signaling pathway from Tox21 library (AID 1224848)
Procedure, shortened: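 Screening used an ERR reporter line supplied by NTP, exposed for 18 h at 37 C to library compounds delivered in DMSO. Signal was luciferase luminescence developed with ONE-Glo at room temperature for 30 min.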

[17] = qHTS RealTime-Glo MT Cell Viability Assay in HEK293 cells - 32 hour (AID 1224868)
Procedure, shortened: as §4

[18] = qHTS RealTime-Glo MT Cell Viability Assay in HEK293 cells - 40 hour (AID 1224874); details: RealTime-Glo luminescence; max response: hits give low values
Procedure, shortened: as §6

O=C(OCC1CO1)C1CCCCC1C(=O)OCC1CO1 (stereo not drawn)
inactive: Potency [1] | activity change, positive = activation [2] -46.8% | Potency [3] | Potency [4] | Potency [5] | Potency [6] | Potency [7] | Potency [8] | Potency [9] | Potency [10] | Potency [11] | Potency [12] | Potency [13] | Potency [14] | Potency [15]

CCCCCCCCCCn1cc[n+](CCCCCCCCCC)c1C
active: Potency [1] 10.1 µM | Potency [16] 2.17 µM | Potency [3] 19.5 µM | Potency [17] 1.38 µM | Potency [5] 19.5 µM | Potency [6] 19.5 µM | Potency [7] 6.93 µM | Potency [8] 49 µM | Potency [18] 0.979 µM | Potency [9] 17.4 µM | Potency [10] 21.9 µM | Potency [11] 19.5 µM | Potency [13] 15.5 µM | Potency [15] 19.5 µM
inactive: activity change, positive = activation [2] -74.4% | Potency [4] | Potency [14]

N=C1N=C(N)c2cc3ccccc3cc21
inactive: Potency [4] | Potency [14]
active: Potency [1] 127 µM | Potency [16] 68.6 µM | activity change, positive = activation [2] 2.31% | Potency [3] 47.6 µM [cytotoxic] | Potency [17] 19.5 µM | Potency [5] 24.5 µM [cytotoxic] | Potency [6] 54.9 µM | Potency [7] 27.5 µM | Potency [18] 32.1 µM | Potency [9] 54.9 µM | Potency [10] 43.6 µM | Potency [11] 24.5 µM | Potency [12] 24.5 µM | Potency [13] 24.5 µM | Potency [15] 54.9 µM

CCCCCCCC[N+](CCCCCCCC)(CCCCCCCC)CCCCCCCC
inactive: activity change, positive = activation [2] -81.8% | Potency [4]
active: Potency [1] 17.9 µM | Potency [16] 0.768 µM | Potency [3] 24.5 µM | Potency [17] 6.15 µM | Potency [5] 24.5 µM | Potency [6] 19.5 µM | Potency [7] 7.75 µM | Potency [8] 24.5 µM | Potency [18] 2.18 µM | Potency [9] 15.5 µM | Potency [10] 24.5 µM | Potency [11] 24.5 µM | Potency [12] 19.5 µM | Potency [13] 24.5 µM | Potency [15] 15.5 µM

N=C1C=CC(=C(c2ccc(N)cc2)c2ccc(N)cc2)C=C1
active: Potency [1] 28.4 µM | Potency [16] 2.17 µM | Potency [3] 24.5 µM | Potency [17] 2.19 µM | Potency [5] 38.9 µM | Potency [7] 3.09 µM | Potency [18] 1.95 µM | Potency [11] 24.5 µM
inactive: activity change, positive = activation [2] -66.1% | Potency [4] | Potency [6] | Potency [9] | Potency [12] | Potency [13] | Potency [14] | Potency [15]

CNc1ccc(O)cc1
active: Potency [1] 101 µM | Potency [17] 12.3 µM | Potency [6] 9.75 µM | Potency [7] 13.8 µM | Potency [8] 48.9 µM | Potency [18] 12.3 µM | Potency [13] 48.9 µM | Potency [14] 17.3 µM | Potency [15] 12.3 µM
inactive: activity change, positive = activation [2] -69.6% | Potency [4]

OC1(c2ccc(Cl)c(C(F)(F)F)c2)CCN(CCCC(c2ccc(F)cc2)c2ccc(F)cc2)CC1
inactive: activity change, positive = activation [2] -71.9% [at 42.5 µM] | Potency [4] | Potency [14]
active: Potency [1] 55.2 µM | Potency [16] 8.41 µM | Potency [3] 9.52 µM | Potency [17] 9.52 µM | Potency [5] 9.52 µM | Potency [6] 21.3 µM | Potency [7] 9.52 µM | Potency [8] 21.3 µM | Potency [18] 9.52 µM | Potency [9] 23.9 µM | Potency [10] 10.7 µM | Potency [11] 8.49 µM | Potency [12] 9.52 µM | Potency [13] 6.74 µM | Potency [15] 23.9 µM

Cc1cc(O)c2ccccc2c1O
active: Potency [1] 5.52 µM | Potency [16] 13.3 µM | Potency [3] 13.4 µM | Potency [17] 8.49 µM | Potency [5] 13.4 µM | Potency [6] 9.52 µM | Potency [7] 7.56 µM | Potency [8] 10.7 µM | Potency [18] 8.49 µM | Potency [9] 9.52 µM | Potency [11] 13.4 µM | Potency [12] 13.4 µM | Potency [13] 13.4 µM | Potency [15] 9.52 µM
inactive: activity change, positive = activation [2] -47.1% [at 42.5 µM] | Potency [4]

CC1=C(/C=C/C(C)=C/C=C/C(C)=C/C=O)C(C)(C)CCC1
active: Potency [1] 39.9 µM | Potency [3] 54.6 µM | Potency [17] 19.4 µM | Potency [6] 38.7 µM | Potency [7] 19.4 µM | Potency [18] 19.4 µM | Potency [9] 38.7 µM | Potency [12] 54.6 µM | Potency [13] 48.7 µM | Potency [15] 38.7 µM
inactive: Potency [4] | Potency [14]

Oc1cccc(-c2c3nc(c(-c4cccc(O)c4)c4ccc([nH]4)c(-c4cccc(O)c4)c4nc(c(-c5cccc(O)c5)c5ccc2[nH]5)CC4)C=C3)c1
active: Potency [7] 23.9 µM
inactive: Potency [4] | Potency [5] | Potency [6] | Potency [9] | Potency [10] | Potency [11] | Potency [12] | Potency [13] | Potency [15]

CSc1ccc2c(c1)C(N1CCN(C)CC1)Cc1ccccc1S2 (stereo not drawn)
inactive: Potency [4] | Potency [7] | Potency [8]
active: Potency [3] 23.9 µM | Potency [10] 26.8 µM | Potency [11] 23.9 µM | Potency [12] 23.9 µM | Potency [13] 23.9 µM

Oc1ccc(N=Nc2ccccc2)cc1
inactive: Potency [3] | Potency [4] | Potency [5] | Potency [8] | Potency [10] | Potency [11] | Potency [14]
active: Potency [17] 19.8 µM | Potency [7] 15.7 µM | Potency [18] 22.2 µM | Potency [15] 44.2 µM
